Values joined by “and” are separate entries in the source; they are usually repeats but may differ in a detail not shown here. Equal values may be shown once. Records with an inconclusive call do not appear. Active and inactive are the calls of the source. Calls come from the whole dose curve; as a rule, active = well fitted inhibition curve with a large enough effect; inconclusive = small, poorly fitted or top-dose-only effect; inactive = flat fitted curve, though single readings scatter.
How the values were obtained:
CRL-7250 = normal cell line; assay: Cytotoxic Profiling of Annotated Libraries Using Quantitative High-Throughput Screening (AID 1296008); details: Five cell lines viability, CellTiter-Glo ATP luminescence, 48-72 h; max response: stronger effect = lower value; note: potency is the fitted concentration of half-maximal effect; for max response: % is set by controls: 0 for no effect and ±100 for the full control effect
Summary of the method: (§1)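 Cells exposed to compounds for 48 or 72 hr at 37 degrees Celsius. Viability read as ATP-coupled luminescence with CellTiter-Glo after 10 min at room temperature.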

HEK293 = assay: as above; details: Five cell lines viability, CellTiter-Glo ATP luminescence, 48-72 h; max response: stronger effect = lower value
Summary of the method: as §1

HaCat [1] = assay: as above; details: Five cell lines viability, CellTiter-Glo ATP luminescence, 48-72 h; max response: stronger effect = lower value
Summary of the method: as §1

KB-3-1 = assay: as above; details: Five cell lines viability, CellTiter-Glo ATP luminescence, 48-72 h; max response: stronger effect = lower value
Summary of the method: as §1

NIH3T3 = assay: as above; details: Five cell lines viability, CellTiter-Glo ATP luminescence, 48-72 h; max response: stronger effect = lower value
Summary of the method: as §1

HACAT [2] = assay: qHTS assay to identify novel small-molecules to repurpose for Merkel cell carcinoma treatment (AID 1296009); details: MCC and control cell lines, CellTiter-Glo viability, 72 h; at 44.8 µM (top of the series) unless noted; note: potency is the fitted concentration of half-maximal effect
Summary of the method: (§2)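 Cells were treated for 72 hr at 37 degree celsius with compounds in 8- or 11-point dose response. Viability was read by CellTiter-Glo luminescence, normalized to no-cell (cytotoxicity) and DMSO controls.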

HEK293T = assay: as above; details: MCC and control cell lines, CellTiter-Glo viability, 72 h; at 44.8 µM (top of the series) unless noted
Summary of the method: as §2

MCC-13 = assay: as above; details: MCC and control cell lines, CellTiter-Glo viability, 72 h; series mostly up to 46 µM
Summary of the method: as §2

P94_40 = assay: qHTS profiling for inhibitors of Plasmodium falciparum proliferation (AID 504749);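 note: 0% = DMSO vehicle and full inhibition = artemisinin control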; details: P. falciparum in erythrocytes, SYBR Green DNA, 72 h; series mostly up to 28.7 µM
Summary of the method: (§3)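 P. falciparum-infected erythrocytes (0.3% parasitemia, 2.5% hematocrit) incubated with compound 72 h at 37 C, 5% CO2. Parasite DNA detected by SYBR Green after lysis, overnight at room temperature; normalised to 0.29 uM artemisinin and DMSO.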

PAD = assay: as above; details: P. falciparum in erythrocytes, SYBR Green DNA, 72 h; series mostly up to 28.7 µM
Summary of the method: as §3

PC15 = assay: as above; details: P. falciparum in erythrocytes, SYBR Green DNA, 72 h; series mostly up to 28.7 µM
Summary of the method: as §3

PC26 = assay: as above; details: P. falciparum in erythrocytes, SYBR Green DNA, 72 h; series mostly up to 28.7 µM
Summary of the method: as §3

PC49 = assay: as above; details: P. falciparum in erythrocytes, SYBR Green DNA, 72 h; series mostly up to 28.7 µM
Summary of the method: as §3

SC27B = assay: as above; details: P. falciparum in erythrocytes, SYBR Green DNA, 72 h; series mostly up to 28.7 µM
Summary of the method: as §3

TAB109 = assay: as above; details: P. falciparum in erythrocytes, SYBR Green DNA, 72 h; series mostly up to 28.7 µM
Summary of the method: as §3

TAB113 = assay: as above; details: P. falciparum in erythrocytes, SYBR Green DNA, 72 h; series mostly up to 28.7 µM
Summary of the method: as §3

TAB165 = assay: as above; details: P. falciparum in erythrocytes, SYBR Green DNA, 72 h; series mostly up to 28.7 µM
Summary of the method: as §3

W2 = assay: as above; details: P. falciparum in erythrocytes, SYBR Green DNA, 72 h; series mostly up to 28.7 µM
Summary of the method: as §3

MCC-26 = assay: qHTS assay to identify novel small-molecules to repurpose for Merkel cell carcinoma treatment (AID 1296009); details: MCC and control cell lines, CellTiter-Glo viability, 72 h; series mostly up to 46 µM; note: potency is the fitted concentration of half-maximal effect
Summary of the method: as §2

P93_24 = assay: qHTS profiling for inhibitors of Plasmodium falciparum proliferation (AID 504749);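 note: 0% = DMSO vehicle and full inhibition = artemisinin control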; details: P. falciparum in erythrocytes, SYBR Green DNA, 72 h; series mostly up to 28.7 µM
Summary of the method: as §3
Note: nearly all actives have a fitted effect of over 60% in size.

CN(CCCOc1ccc(Cc2ccccc2)cc1)CCC(=O)O
inactive: max response (CRL-7250) 2.73% | max response (HEK293) -4.43% | max response (HaCat [1]) -16.1% | max response (KB-3-1) 7.31% | outcome (NIH3T3)

CN1CC(=O)N/C1=N/C(=O)Nc1cccc(Cl)c1
inactive: max response (CRL-7250) 2.65% | outcome (HEK293) | outcome (HaCat [1]) | max response (KB-3-1) 1.15% and -4.39% | max response (NIH3T3) -0.466% | outcome (HACAT [2]) | outcome (HEK293T) | Potency (MCC-13)

O=C(Nc1ccc(C(=O)O)c(O)c1)c1ccccc1
inactive: Potency (P94_40) | Potency (PAD) | Potency (PC15) | Potency (PC26) | Potency (PC49) | Potency (SC27B) | Potency (TAB109) | Potency (TAB113) | Potency (TAB165) | Potency (W2) | outcome (CRL-7250) | outcome (HEK293) | outcome (HaCat [1]) | max response (KB-3-1) -1.99% | max response (NIH3T3) -1.76% | outcome (HACAT [2]) | outcome (HEK293T) | Potency (MCC-13)

N=C(N)N
inactive: max response (CRL-7250) -5.46% | outcome (HEK293) | outcome (HaCat [1]) | max response (KB-3-1) -12.6% | outcome (NIH3T3) | outcome (HACAT [2]) | outcome (HEK293T) | Potency (MCC-13) | Potency (MCC-26)

Cc1c(N)c(=O)n(-c2ccccc2)n1C
inactive: max response (CRL-7250) 4.52% | max response (HEK293) -1.84% | outcome (HaCat [1]) | max response (KB-3-1) -14.7% | max response (NIH3T3) -4.09% | outcome (HACAT [2]) | Potency (MCC-13) | Potency (MCC-26)

CC(=O)c1ccc(OCC(=O)N2CCCCC2)cc1
inactive: max response (CRL-7250) 2.04% | max response (HEK293) -3.89% | max response (HaCat [1]) -0.673% | outcome (KB-3-1) | outcome (NIH3T3) | Potency (MCC-13) | Potency (MCC-26)

O=C(O)Cc1ccc(-c2ccccc2)cc1
inactive: Potency (P93_24) | Potency (P94_40) | Potency (PAD) | Potency (PC15) | Potency (PC26) | Potency (PC49) | Potency (SC27B) | Potency (TAB109) | Potency (TAB113) | Potency (TAB165) | Potency (W2) | max response (CRL-7250) -1.48% | max response (HEK293) -6.63% | max response (HaCat [1]) -10.6% | max response (KB-3-1) -5.98% | max response (NIH3T3) -5.58% | Potency (MCC-13)

CCCSc1ccc2nc(NC(=O)OC)[nH]c2c1
inactive: Potency (P93_24) | Potency (PAD) | Potency (PC15) | Potency (PC26) | Potency (PC49) | Potency (SC27B) | Potency (TAB109) | Potency (TAB113) | Potency (TAB165) | max response (HaCat [1]) -6.26%
active: Potency (CRL-7250) 5.96 µM | Potency (HEK293) 0.75 µM | Potency (NIH3T3) 1.88 µM | Potency (MCC-13) 1.68 µM

CCOc1ccc2nc(S(N)(=O)=O)sc2c1
inactive: Potency (PAD) | Potency (PC26) | Potency (PC49) | Potency (SC27B) | Potency (TAB109) | Potency (TAB113) | Potency (TAB165) | Potency (W2) | max response (CRL-7250) -14% | max response (HEK293) -2.22% | max response (HaCat [1]) -4.97% | max response (KB-3-1) 8.76% | outcome (NIH3T3) | Potency (MCC-13) | Potency (MCC-26)

Nc1ccc(O)c([N+](=O)[O-])c1
inactive: max response (CRL-7250) 4.51% | max response (HEK293) -8.71% | outcome (HaCat [1]) | outcome (HACAT [2]) inactive [at 92 µM] | Potency (MCC-13)

Nc1ccc([N+](=O)[O-])cc1O
inactive: max response (CRL-7250) -25% | max response (HEK293) -27.4% | max response (HaCat [1]) 4.66% | max response (KB-3-1) 10.6% | Potency (MCC-13)

O=C(O)[C@H](CC(=O)N1C[C@H]2CCCC[C@H]2C1)Cc1ccccc1
inactive: Potency (P93_24) | Potency (P94_40) | Potency (PAD) | Potency (PC15) | Potency (PC26) | Potency (PC49) | Potency (SC27B) | Potency (TAB109) | Potency (TAB113) | Potency (TAB165) | Potency (W2) | max response (CRL-7250) -6.27% | max response (HEK293) -22.3% | max response (HaCat [1]) -9.54% | max response (KB-3-1) -7.55% and -0.116% | max response (NIH3T3) 3.24%

C/C(=N\O)c1ccc(OCC(=O)N2CCCCC2)cc1
inactive: max response (CRL-7250) -1.81% | max response (HEK293) 2.8% | max response (HaCat [1]) 2.33% | outcome (KB-3-1) | max response (NIH3T3) -0.0363% | Potency (MCC-13)

Nc1cc(-c2ccncc2)c[nH]c1=O
inactive: Potency (P93_24) | Potency (P94_40) | Potency (PAD) | Potency (PC15) | Potency (PC49) | Potency (SC27B) | Potency (TAB109) | Potency (TAB113) | Potency (TAB165) | Potency (W2) | outcome (CRL-7250) | max response (HEK293) 1.99% | max response (HaCat [1]) 3.01% | max response (KB-3-1) 4.08% | max response (NIH3T3) -0.0001% | Potency (MCC-13)

CCC1C(=O)OCC1Cc1cncn1C (centres undefined)
inactive: Potency (P93_24) | Potency (P94_40) | Potency (PAD) | Potency (PC15) | Potency (PC26) | Potency (PC49) | Potency (SC27B) | Potency (TAB109) | Potency (TAB113) | Potency (TAB165) | Potency (W2) | outcome (CRL-7250) | max response (HEK293) 0.743% | max response (HaCat [1]) 0.604% | max response (KB-3-1) -11.4% | max response (NIH3T3) -5.1% | Potency (MCC-13)

C[N+]1(C)[C@@H]2CC(OC(=O)[C@H](CO)c3ccccc3)C[C@H]1[C@@H]1O[C@@H]12 (some centres undefined)
inactive: outcome (CRL-7250) | outcome (HEK293) | outcome (HaCat [1]) | max response (NIH3T3) 4.27% | outcome (HACAT [2]) | outcome (HEK293T) | Potency (MCC-13) | Potency (MCC-26)
